Screening data (PubChem BioAssay)
PfM18AAP inh-1: PfM18AAP enzyme inhibition | hit rate 1.2% among 290,000 | inhibition, % at 7.35 µM | recombinant PfM18AAP, H-Glu-NHMec fluorogenic cleavage;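 active = inhibition above the campaign mean inhibition over all tested compounds plus 3 SD, cut at about 28% in these data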;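 also: 0% = plate median of test compound wells and 100% = 2 mM ZnCl2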
FID counter: displaces DNA intercalator in HCV helicase counter-screen. DNA fluorescent intercalator displacement, fluorescence. inhibition, % at 7.9 µM. hit rate 0.17% among 290,000; in the data active = inhibition above about 37%;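 also: 0% = vehicle and 100% = reference compound; higher means more ethidium bromide displaced from hairpin DNA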
Kir21 inh: blocks the mouse Kir2.1 inward-rectifier potassium channel. P35561. HEK293-Kir2.1, FluxOR thallium flux fluorescence; active compounds read low. B-score at 10 µM. hit rate 0.85% among 310,000. AID 1672;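 active = fluorescence ratio B-score at or below minus 3 SD of library scores, with starting-brightness B-score within 2 SD, cut at about -4.2 in these data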;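 also: channel flux triggered by added potassium and thallium sulfate stimulus; B-score of peak minus minimum fluorescence over baseline after thallium stimulus; more negative B-score means stronger Kir2.1 block with less thallium influx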
Rce1 inh: blocks yeast Ras-converting enzyme; calls only; hit rate 0.27% among 290,000; yeast membranes, quenched prenylated peptide cleavage fluorescence; Q03530;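 active = fall in fluorescence gain of 50% or more versus controls, with final raw signal at or below 3038400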;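 also: plate controls were neutral control wells for no effect and wells lacking membranes for full effect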
Target sequence (Q03530 whole entry, looked up): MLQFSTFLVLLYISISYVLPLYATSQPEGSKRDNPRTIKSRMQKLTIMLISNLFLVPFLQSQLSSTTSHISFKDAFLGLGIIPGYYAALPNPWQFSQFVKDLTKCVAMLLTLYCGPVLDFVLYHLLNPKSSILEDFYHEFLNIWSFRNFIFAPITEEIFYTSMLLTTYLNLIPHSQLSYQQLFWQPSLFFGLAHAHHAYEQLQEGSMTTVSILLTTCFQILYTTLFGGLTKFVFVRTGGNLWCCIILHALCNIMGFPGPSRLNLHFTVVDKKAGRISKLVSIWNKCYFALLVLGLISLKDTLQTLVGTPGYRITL
PfM18AAP inh-2: PfM18AAP inhibition, confirmation | shares compounds with PfM18AAP inh-1 | recombinant PfM18AAP, H-Glu-NHMec fluorogenic cleavage | inhibition, % at 7.35 µM | hit rate 28% among 2,400 | AID 2170;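 active = mean inhibition over replicate wells above the hit cutoff set for the earlier primary screen, cut at about 29% in these data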;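 also: 0% = median of test compound wells and 100% = 2 mM ZnCl2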
CTSL1 confirm: counter-screen for PFM18AAP inhibitors: confirmation of human cathepsin L inhibitors. AID 2178. 2,400 tested, under 10 active. purified cathepsin L1, Z-Leu-Arg-MCA fluorescence. shares compounds with PfM18AAP inh-1. inhibition, % at 5.96 µM;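 active = average inhibition across replicates above the hit cutoff set in the earlier primary screen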;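 also: 0% = median of test compound wells and 100% = Z-Phe-Ala-diazomethylketone 1 µM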
Target sequence (P07711 whole entry, looked up): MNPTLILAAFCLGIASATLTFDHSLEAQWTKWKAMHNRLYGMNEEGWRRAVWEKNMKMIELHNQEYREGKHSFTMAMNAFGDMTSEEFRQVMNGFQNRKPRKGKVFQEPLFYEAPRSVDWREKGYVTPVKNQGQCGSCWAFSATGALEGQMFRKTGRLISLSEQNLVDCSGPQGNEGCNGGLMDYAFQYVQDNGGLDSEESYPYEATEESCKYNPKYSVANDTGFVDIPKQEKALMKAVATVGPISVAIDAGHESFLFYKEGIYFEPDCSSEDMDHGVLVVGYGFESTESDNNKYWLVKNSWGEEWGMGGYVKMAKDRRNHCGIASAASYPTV
The depositor's hits bear a star; i = inactive; x = not tested or not shown. In the library only some 2.3% were active in any assay of this set; here they are far more common.

SMILES	PfM18AAP inh-1	FID counter	Kir21 inh	Rce1 inh	PfM18AAP inh-2	CTSL1 confirm
CN(Cc1ccccc1)c1nc2nonc2nc1N1CCCC(CN2CCCC2=O)C1 (configuration not stated)	-8.0	-30.3	0	i	x	x
O=S(=O)(O)c1cc(O)c2c(O)c(N=Nc3cc(Cl)ccc3O)c(S(=O)(=O)O)cc2c1	44.7*	-31.2	2.51	i	28.6*	1.1
COc1ccc(CN2CN(c3ccc(Cl)cc3)C(=O)N(n3cnnc3)C2)cc1	50.7*	-4.5	-0.11	i	40.4*	-2.2
CCOC(=O)NC1(NC2CCCCC2)Oc2ccccc2O1	55.0*	-3.6	0.42	i	35.3*	-0.3
O=C(CCc1ccc(O)c(O)c1)NNC(=S)Nc1ccc(Br)cc1Cl	53.6*	4.0	-0.24	i	9.6	-8.7
Cc1sc(NC(=O)C2CCCO2)c(C(N)=O)c1C (configuration not stated)	37.3*	-2.8	0.46	i	-22.5	0.3
O=C1COc2ccccc2N1Cc1ccc(Cl)cc1	4.5	-12.6	-0.67	i	x	x
Cc1ccc(N=Cc2cccc(O)c2O)c(C)c1	34.4*	4.8	1.54	i	36.9*	-3.5
COCCNC(=O)C(C)Oc1ccc(Cl)cc1Cl (configuration not stated)	2.4	-5.7	0.04	i	x	x
Cc1coc2cc3oc(=O)c(CCC(=O)NCCN4CCOCC4)c(C)c3cc12	15.9	18.4	-0.24	i	x	x
COc1ccc(-c2c(C(F)(F)F)oc3c(CN4CCN(C)CC4)c(O)ccc3c2=O)cc1	2.3	15.8	-1.91	i	x	x
Cc1cc2nc3c(=O)[nH]c(=O)[nH]c3nc2c([N+](=O)[O-])c1N	32.0*	2.1	x	x	1.0	-0.5
Cn1c(CC(=O)Nc2ccccc2F)nnc1SCC(=O)N1CCOCC1	0.0	-1.7	0.07	i	x	x
NS(=O)(=O)c1ccc(CCNC(=O)NC2(C(F)(F)F)Oc3ccccc3O2)cc1	67.3*	-2.3	-1.16	i	-16.1	-1.7
CCN1CCN(Cc2ccc(NC(=O)Nc3ccccc3)cc2)CC1	3.5	8.0	-0.43	i	x	x
Cc1nn(C)cc1-c1n[nH]c(=S)n1-c1ccc(F)cc1	35.3*	-9.2	-0.64	i	-8.8	-7.5
CSc1nc2nc3c(cn2n1)C(=O)CC(c1ccccc1)C3 (configuration not stated)	34.2*	-7.5	-0.58	i	-53.0	-2.5
CCSc1nc(O)cc(=O)[nH]1	-2.7	-10.0	-0.25	i	x	x
Cc1ccsc1-c1n[nH]c(=S)n1CC(C)C	33.8*	-10.4	-0.59	i	-12.5	4.6
CCN(CC)S(=O)(=O)c1ccc(OC(C)C)c(NC(=O)C2=COCCO2)c1	x	x	-0.02	i	x	x
CN(Cc1ccccc1)C(=O)C(C(=O)c1ccc(F)cc1)n1cc(Cl)ccc1=O (configuration not stated)	-13.1	-8.7	0.55	i	x	x
Cc1cc(C)cc(N2CC(C(=O)OCC(=O)Nc3cc(C)on3)CC2=O)c1 (configuration not stated)	-10.7	-21.4	-1.52	i	x	x
COc1cc(N=Cc2c(CO)cnc(C)c2O)cc(OC)c1OC	35.0*	-6.6	2.47	i	-13.1	-1.0
O=S(=O)(c1cnccc1N1CCN(CCO)CC1)N1CCCCC1	-6.7	-2.1	0	x	x	x
O=C(CN(Cc1ccc(F)cc1)C(=O)CCC(=O)Nc1ccccn1)NCCc1ccccc1	2.9	-37.3	-0.66	i	x	x
SMILES	PfM18AAP inh-1	FID counter	Kir21 inh	Rce1 inh	PfM18AAP inh-2	CTSL1 confirm
COc1ccc(-n2c(=S)[nH]c3[nH]ncc3c2=O)cc1	46.3*	-5.4	-0.47	i	-12.3	-3.4
CC(C)(C)c1ccc(O)c(N=Cc2cc(Br)ccc2O)c1	55.9*	-8.6	0.54	i	88.4*	-2.9
Cc1ccc(C(=O)N/N=C\c2ccc(-c3ccc([N+](=O)[O-])cc3)o2)cn1	12.3	-11.3	-0.18	i	x	x
CCOc1ccc(/C=N/Nc2ccc(Cl)nn2)c(O)c1	35.8*	-5.8	1.52	i	-30.2	-1.0
O=C(CN1CCc2cc3c(cc2C1)OCCCO3)Nc1cccc([N+](=O)[O-])c1	34.7*	25.4	0.63	i	1.2	-0.4
Oc1c(C(c2ccccc2)N2CCCCC2)sc2ncnn12 (configuration not stated)	57.0*	0.8	-0.38	i	-25.7	-4.5
CC(C)C(=O)N1CCN(c2ccccc2NC(=O)c2ccco2)CC1	-5.7	-28.3	0.47	i	x	x
O=C(CSc1ncn[nH]1)Nc1nc(-c2ccccc2)ns1	81.8*	1.4	-0.28	i	84.8*	-3.8
Cc1cc(C)cc(NC(=O)CC2Oc3ccc(C)cc3NC2=O)c1 (configuration not stated)	-1.1	-17.2	-0.05	i	x	x
CC(Sc1nnc(-c2ccc(OC(F)F)cc2)n1N)C(=O)NCC1CCCO1 (configuration not stated)	x	x	-0.41	i	x	x
C=CCc1cccc(/C=N/NC(=O)CNc2ccccc2)c1O	-0.2	-5.7	0.45	i	x	x
O=C(Nc1nc(=O)c2ccccc2s1)c1ccc(F)cc1	41.5*	-2.8	0.82	i	-32.1	-0.9
CCc1ccc(/C=N/n2c(COc3ccccc3)n[nH]c2=S)cc1	14.3	-29.4	-0.02	i	x	x
O=C(Cc1coc2cc3c(cc12)CCC3)NC1CCCCCCC1	1.3	-20.0	1.66	i	x	x
Cc1nc(N2CCC(C)CC2)c2c(C)c(C(=O)Nc3ccc(C(F)(F)F)cc3)sc2n1	-1.7	1.4	1.96	i	x	x
C(=C\c1ccco1)/C=N/n1cnnc1	57.5*	-3.6	1.62	i	-5.5	1.1
O=C(O)c1ccc(-n2c(O)c(C=C3N=c4ccccc4=N3)sc2=S)cc1	51.0*	-15.4	0.43	i	-46.2	0.8
COc1ccc(N2CCc3c(C)nc4c(OC)cccc4c32)cc1	-5.1	3.8	-0.6	i	x	x
Clc1cnc(N/N=C/c2ccco2)c(Cl)c1	47.1*	-11.3	0.6	i	-29.5	-5.5
COC(=O)c1ccccc1NC(=O)C/C(C)=N/NC(=O)CC#N	37.8*	-2.2	0.06	i	-47.2	5.8
CCC(C)NC(=O)C1CCN(S(=O)(=O)c2ccc3[nH]c(=O)ccc3c2)CC1 (configuration not stated)	35.8*	-4.0	0	i	-56.2	-1.4
COc1ccc(-n2c(Cn3nc(C(F)(F)F)cc3C)n[nH]c2=S)cc1	32.1*	-9.6	0.12	i	-16.8	-3.3
Cc1cc(N2CCOCC2)n2cc(-c3ccc(F)cc3)nc2n1	2.6	-3.5	0.27	i	x	x
COCCNC(=S)N(CCc1c(C)[nH]c2ccc(F)cc12)Cc1cccs1	-12.0	-17.6	-1.61	i	x	x
Cc1noc(C)c1COc1ccc(C(=O)OCC(=O)Nc2ccc(C(=O)N(C)C)cc2)cc1	x	x	1.18	i	x	x
N#C/C(=C\c1ccc(O)c(O)c1)C(=O)Nc1cccc2ncccc12	63.0*	-0.1	-0.15	i	30.2*	3.2
S=c1[nH]nc(COc2ccccc2)n1/N=C/c1ccccc1Br	34.6*	-18.6	-1.03	i	9.0	5.9
O=C(Nc1ccccc1C(=O)O)c1ncn[nH]1	76.5*	3.1	0.3	i	58.0*	-0.8
